Inconclusive results are not listed. Unmarked numbers belong to inactive results. Calls of active or inactive are those of the source. Calls come from the whole dose curve; as a rule, active = well fitted cell-killing curve with a large enough effect; inconclusive = small, poorly fitted or top-dose-only effect, or effect the other way; inactive = no such curve, though single readings can be large or run the other way.

Experimental findings from PubChem BioAssay (NCATS) are described below.

Test [1] in a line: Quantitative High-Throughput drug screen in 47 multiple myeloma cell lines against the NCATS MIPE library collection: OPM1_PLB cell viability assay (AID 1918989). Note: nearly all actives have a fitted effect of over 40% in size. Put shortly: (§1)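 500 cells/well; MIPE 4.0 drugs pin-transferred; 48 h, 37C, 5% CO2. CellTiter-Glo, 5 min RT, luminescence. Controls: DMSO 100%, media 0%.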
Test [2] is described as follows: Quantitative High-Throughput drug screen in 47 multiple myeloma cell lines against the NCATS MIPE library collection: XG6_PLB cell viability assay (AID 1919865). Note: nearly all actives have a fitted effect of over 40% in size. Put shortly: as §1
Test [3] in a line: Quantitative High-Throughput drug screen in 47 multiple myeloma cell lines against the NCATS MIPE library collection: PE2_PLB cell viability assay (AID 1919869). Note: nearly all actives have a fitted effect of over 35% in size. A digest of the protocol:
as §1

Test [4] is described as follows: Quantitative High-Throughput drug screen in 47 multiple myeloma cell lines against the NCATS MIPE library collection: PCM6_Riken cell viability assay (AID 1919870). Note: nearly all actives have a fitted effect of over 30% in size. A digest of the protocol: as §1
Test [5] is described as follows: Quantitative High-Throughput drug screen in 47 multiple myeloma cell lines against the NCATS MIPE library collection: RPMI8226_ATCC cell viability assay (AID 1919871). Note: nearly all actives have a fitted effect of over 30% in size. A digest of the protocol:
as §1

Test [6] in a line: Quantitative High-Throughput drug screen in 47 multiple myeloma cell lines against the NCATS MIPE library collection: UTMC2_PLB cell viability assay (AID 1919868). Note: nearly all actives have a fitted effect of over 55% in size. A digest of the protocol: as §1
Test [7] is described as follows: Quantitative High-Throughput drug screen in 47 multiple myeloma cell lines against the NCATS MIPE library collection: U266_ATCC cell viability assay (AID 1919864). Note: nearly all actives have a fitted effect of over 35% in size. Put shortly:
as §1

Test [8] is described as follows: Quantitative High-Throughput drug screen in 47 multiple myeloma cell lines against the NCATS MIPE library collection: XG1_PLB cell viability assay (AID 1919866). Note: nearly all actives have a fitted effect of over 35% in size. A digest of the protocol:
as §1

Test [9] in a line: Quantitative High-Throughput drug screen in 47 multiple myeloma cell lines against the NCATS MIPE library collection: VP6_DJ cell viability assay (AID 1919867). Note: nearly all actives have a fitted effect of over 40% in size. Put shortly:
as §1

A short description of test [10]: Quantitative High-Throughput drug screen in 47 multiple myeloma cell lines against the NCATS MIPE library collection: SKMM1_PLB cell viability assay (AID 1919863). For viability: series mostly up to about 46 µM. Note: nearly all actives have a fitted effect of over 35% in size. Conditions: SKMM1 myeloma viability, CellTiter-Glo ATP, 48 h; viability: hits give low values. Put shortly: as §1
Background: Cellular ATP, detected with luciferase, serves as a proxy for viable cell number.
Potency is the fitted concentration of half-maximal effect.

`Cc1noc(NS(=O)(=O)c2ccc(N)cc2)c1C`: the Potency entry in test [1], in [2], in [3], in test [4] and in test [5] was “inactive” throughout.
With `CCn1cc(C(=O)O)c(=O)c2cc(F)c(N3CCNCC3)cc21`, the Potency result in test [1], in [2], in [6], in [3], in [4] and in test [5] was “inactive” throughout.
On to `C[C@@H]1C[C@H]2[C@@H]3CCC4=CC(=O)C=C[C@]4(C)[C@@]3(Cl)[C@@H](O)C[C@]2(C)[C@@]1(OC(=O)c1ccco1)C(=O)CCl`, for which the Potency in test [1] was 10.5 µM (active); in test [7], 9.35 µM (active); in [2], 1.66 µM (active); in test [8], 3.72 µM (active); in test [9], 2.96 µM (active); in [6] it was 10.5 µM (active). In addition, the Potency in test [3] was 5.9 µM (active); in test [4], 2.96 µM (active).
As for `O=C(O)CSCC(=O)NC1CCSC1=O` (configuration not stated), the Potency result in [1], in test [2], in [3], in test [4] and in test [5] was “inactive” throughout. Further, the viability in test [10] is 130%.
On to `NC(=O)c1cccnc1`, for which, in [10], the viability is 105%. The Potency result in test [7], in [8], in test [6] and in [3] was “inactive” throughout. Moreover, the Potency in test [2] was 16.6 µM (active).
Regarding `CC(C)(Sc1cc(C(C)(C)C)c(O)c(C(C)(C)C)c1)Sc1cc(C(C)(C)C)c(O)c(C(C)(C)C)c1`, the viability in test [10] is 149%. The Potency is 3.32 µM (active) in [7], 5.9 µM (active) in [6] and 6.62 µM (active) in test [3].
For `C[C@@H](CN1CC(=O)NC(=O)C1)N1CC(=O)NC(=O)C1`, the viability in test [10] was 130%. The Potency entry in test [7] and in [5] was “inactive” in each case. In addition, the results for the Potency in test [8] and in test [6] were 14.8 µM (active) and 2.96 µM (active), respectively.
As to `COc1ccc(-c2ccc3cc(C(=O)O)ccc3c2)cc1C12CC3CC(CC(C3)C1)C2`, the viability in test [10] is 119%. Moreover, the Potency was 5.26 µM (active) in test [7] and 0.833 µM (active) in test [5].
Take `CC(C)C[C@H](NC(=O)[C@H](CCc1ccccc1)NC(=O)CN1CCOCC1)C(=O)N[C@@H](Cc1ccccc1)C(=O)N[C@@H](CC(C)C)C(=O)[C@@]1(C)CO1`: the Potency in [10] is 0.0209 µM (active); in test [7] it was 0.0047 µM (active); in [2] it was 0.001 µM (active); in test [8], 0.001 µM (active); in [9], 0.001 µM (active); in [6], 0.001 µM (active). The Potency in test [3] was 0.001 µM (active); in test [4] it was 0.001 µM (active); in test [5], 0.0166 µM (active).
With `CC[C@H](C)C(=O)O[C@H]1C[C@@H](C)C=C2C=C[C@H](C)[C@H](CC[C@@H]3C[C@@H](O)CC(=O)O3)[C@H]21`, the Potency in [1] is 11.8 µM (active). The Potency entry in [4] was “inactive”.
In the case of `C[C@]12C=CC(=O)C=C1CC[C@@H]1[C@@H]2C(=O)C[C@@]2(C)[C@H]1CC[C@]2(O)C(=O)CO`, the viability in test [10] was 141%. The Potency result in test [7], in test [2], in test [9], in [4] and in test [5] was “inactive” throughout.
On to `COc1ccc(C(=O)CC(=O)c2ccc(C(C)(C)C)cc2)cc1`, for which the Potency was 5.9 µM (active) in test [10]; 0.743 µM (active) in test [2]; 2.64 µM (active) in test [9]; 3.72 µM (active) in test [6]; 5.26 µM (active) in [3]; 0.935 µM (active) in test [4].
As for `CCc1cc(C(N)=S)ccn1`, the Potency result in [1], in test [2], in test [4] and in test [5] was “inactive” in each case.
Regarding `O=S(=O)(c1cccc2cnccc12)N1CCCNCC1`, the viability in [10] was 125%. Besides, the Potency result in [7] and in test [5] was “inactive” throughout. Besides, the Potency in test [2] is 20.9 µM (active); in [9], 18.7 µM (active); in [4], 16.6 µM (active).
As for `COC(=O)Nc1nc2ccc(C(=O)c3ccccc3)cc2[nH]1`, the Potency in [10] was 0.332 µM (active); in [7] it was 14.8 µM (active); in [2], 0.418 µM (active); in test [8], 0.332 µM (active); in [6] it was 2.35 µM (active); in [3] it was 2.96 µM (active). For the same compound, in test [4], the Potency was 5.9 µM (active).
Turning to `CN1CCN(c2c(F)cc3c(=O)c(C(=O)O)cn(CCF)c3c2F)CC1`, the Potency result in test [1], in [8], in test [3] and in test [4] was “inactive” each time.
Turning to `COc1ccc2c(c1)c(CC(=O)OCC(=O)O)c(C)n2C(=O)c1ccc(Cl)cc1`, the viability in test [10] was 138%. Moreover, the Potency entry in test [7], in test [2], in test [4] and in test [5] was “inactive” in each case.
As to `C[C@@H]1CN(c2c(F)c(N)c3c(=O)c(C(=O)O)cn(C4CC4)c3c2F)C[C@H](C)N1`, in test [10], the viability was 160%. Moreover, the Potency result in [2], in test [8], in [6], in test [3], in test [4] and in [5] was “inactive” each time.
In the case of `CCCN[C@H]1CCc2nc(N)sc2C1`, the viability in [10] is 141%. Also, the Potency result in test [7], in [2], in [8], in test [3], in test [4] and in [5] was “inactive” each time.
`CC(C)(C)NC(=O)[C@H]1CC[C@H]2[C@@H]3CC[C@H]4NC(=O)C=C[C@]4(C)[C@H]3CC[C@]12C`: in [10], the viability is 142%. The Potency was 0.743 µM (active) in test [7]; 0.132 µM (active) in test [2]; 0.235 µM (active) in test [8]; 0.662 µM (active) in [9]; 1.66 µM (active) in [6]; 1.32 µM (active) in test [3]. The Potency in [4] was 0.59 µM (active). In addition, the Potency entry in test [5] was “inactive”.
As for `CCCCOc1ccc(CC(=O)NO)cc1`, the Potency in test [1] was 14.8 µM (active). Moreover, the Potency entry in [8] and in test [4] was “inactive” each time.
As to `CC(=O)CC(c1ccccc1)c1c(O)c2ccccc2oc1=O` (configuration not stated), the Potency entry in test [1], in test [2], in [3] and in test [5] was “inactive” throughout.
Turning to `CCOc1cc(N)c(Cl)cc1C(=O)NCC1CN(Cc2ccc(F)cc2)CCO1` (configuration not stated), the viability in [10] is 114%. Besides, the Potency entry in test [2], in test [8], in test [6], in [3], in [4] and in test [5] was “inactive” throughout.
Regarding `NC(N)=NC(N)=NCCc1ccccc1`, the Potency in test [1] was 20.9 µM (active); in [8], 7.43 µM (active); in test [3] it was 16.6 µM (active); in test [5] it was 20.9 µM (active).
As for `Cc1ccc(S(=O)(=O)N[C@@H](Cc2ccccc2)C(=O)CCl)cc1`, the Potency was 18.7 µM (active) in test [10]; 14.8 µM (active) in test [2]; 7.43 µM (active) in test [8]; 13.2 µM (active) in test [6]; 10.5 µM (active) in test [3]; 11.8 µM (active) in test [4]. The Potency in test [5] was 20.9 µM (active).
For `NC1(c2ccc(-c3nc4ccn5c(=O)[nH]nc5c4cc3-c3ccccc3)cc2)CCC1`, the Potency is 7.43 µM (active) in test [10]; 20.9 µM (active) in test [2]; 20.9 µM (active) in test [8]; 1.87 µM (active) in test [9]; 1.18 µM (active) in [6]; 1.66 µM (active) in test [4]. For the same compound, the Potency in test [5] is 1.05 µM (active).

The term viability denotes a read-out of living cells in per cent, often relative to untreated cells.
